Test results: PubChem BioAssay AID492973 (The Scripps Research Institute Molecular Screening Center, 2010)
Values without a mark were called inactive. Activity calls are given as the source filed them.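 Rule for the calls: active = inhibition above 50% of the enzyme in parasite cell lysate; inactive = the rest.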

Assay: PfM17LAP inhibitors in parasite extract, late-stage follow-up, cell lysate, fluorescence, Plasmodium falciparum lysate, powder samples (AID 492973)
Details: P. falciparum cell lysate, H-Leu-NHMec fluorescence; at 5 µM; active compounds read high

Row | SMILES | inhibition
1 | CCOc1cccc(-c2cc(=O)[nH][nH]2)c1 | 43%
2 | CCOC(=O)c1c(-c2ccc(C)cc2)csc1NC(=O)[C@H]1CC=CC[C@H]1C(=O)O | 48%
3 | CCc1cc2ccccc2nc1SCC(=O)Nc1cc(OC)c(OC)cc1C(=O)O | 68% (active)
4 | S=c1nc(-c2cccc(Cl)c2)[nH][nH]1 | 22%
5 | COC(=O)c1cccc(NC(=O)CSc2nc(C)cc(=O)[nH]2)c1 | 26%
6 | CCc1cc2cc(OC)ccc2nc1SCC(=O)Nc1cc(OC)c(OC)cc1C(=O)O | 68% (active)
7 | COc1cc(NC(=O)CSc2nc3cc(C)ccc3cc2C)c(C(=O)O)cc1OC | 64% (active)
8 | Cc1ccc(-n2c(C)cc(C(=O)COC(=O)c3ccc[nH]c3=O)c2C)cc1 | 43%
9 | O=C(CSc1nnc(Nc2ccccc2)s1)NN1C(=O)NC2(CCCCC2)C1=O | 57% (active)
10 | CCc1ccc(NC(=O)[C@H]2CC=CC[C@H]2C(=O)O)cc1 | 22%
11 | O=C(O)Cc1ccc(NC(=O)Nc2ccc(Br)cc2)cc1 | 41%
12 | CCOC(=O)c1c(NC(=O)[C@@H]2C3CCC(O3)[C@@H]2C(=O)O)sc(C)c1-c1ccc(C)cc1 (stereo not given in full) | 29%
13 | Cc1ccc(Nc2nnc(SCc3cc(=O)n4ccsc4n3)s2)c(C)c1 | 22%
14 | Cc1cc(C(=O)COC(=O)c2ccc[nH]c2=O)c(C)n1-c1ccc(F)cc1 | 32%
15 | CCOc1ccc(NC(=O)Nc2cccs2)cc1 | 48%
16 | CCOC(=O)c1c(-c2cccc(C)c2)csc1NC(=O)[C@H]1CC=CC[C@H]1C(=O)O | 26%
17 | COC(=O)c1c(-c2cc(C)ccc2C)csc1NC(=O)[C@@H]1CC=CC[C@@H]1C(=O)O | 64% (active)
18 | COc1ccc(-c2cc(=O)[nH][nH]2)cc1OC | 8%
19 | CCCCc1c(O)nc(SCC(=O)Nc2ccc3c(c2)CCC3)[nH]c1=O | 21%
20 | O=C(Nc1cc(Cl)ccc1Cl)[C@H]1CC=CC[C@H]1C(=O)O | 9%
21 | O=c1cc(-c2ccc(Cl)c(Cl)c2)[nH][nH]1 | 13%
22 | CCN(CC)c1ccc(NC(=O)CSc2nc(C)cc(=O)[nH]2)cc1 | 52% (active)
23 | COc1cc(NC(=O)CSc2nc3c(C)ccc(C)c3cc2C)c(C(=O)O)cc1OC | 74% (active)
24 | COc1ccc(NC(=O)CSc2nc(O)cc(=O)n2C)cc1 | 29%
25 | COc1ccc(NC(=O)CSC2=NC(=O)CC(C)=N2)cc1 | 27%
